# Source: PMC11062922 (Nature Chemical Biology, 2023)
# Read-outs that look alike come from different tables or passages of the source.
# Columns and labels:
# Set-up in all cases: species or system human, MV4-11 + K-562 + COLO205 + SK-N-BE2 + OVCAR-8
# ADCK1 = settings: read-out: apparent Kd; compound concentrations: 100 nM and 1000 nM (sheet 'Samples'), CATDS: 9.92203055838001E-2; n = 1
# AKT1 = settings: read-out: apparent Kd, compound concentrations: 100 nM and 1000 nM (sheet 'Samples'), n = 1
# AKT2 = settings: read-out: apparent Kd, compound concentrations: 100 nM and 1000 nM (sheet 'Samples'), n = 1
# CDC42BPG = settings: read-out: apparent Kd; compound concentrations: 100 nM and 1000 nM (sheet 'Samples'), CATDS: 4.9906722196616002E-2; n = 1
# CLK1 = settings: read-out: apparent Kd; compound concentrations: 100 nM and 1000 nM (sheet 'Samples'), CATDS: 3.0057021324399399E-2; n = 1
# CLK4 = settings: read-out: apparent Kd; compound concentrations: 100 nM and 1000 nM (sheet 'Samples'), CATDS: 3.6459308399585902E-2; n = 1
# CSNK1A1 = settings: read-out: apparent Kd; compound concentrations: 100 nM and 1000 nM (sheet 'Samples'), CATDS: 2.8495259280969999E-2; n = 1
# CSNK2A1;CSNK2A3 = settings: read-out: apparent Kd; compound concentrations: 100 nM and 1000 nM (sheet 'Samples'), CATDS: 2.5783405582401799E-2; n = 1
# HSP90AA1 = settings: read-out: apparent Kd; compound concentrations: 100 nM and 1000 nM (sheet 'Samples'), CATDS: 2.5840975218280202E-2; n = 1
# IARS = settings: read-out: apparent Kd; compound concentrations: 100 nM and 1000 nM (sheet 'Samples'), CATDS: 2.4824684596515999E-2; n = 1
# ILK = settings: read-out: apparent Kd; compound concentrations: 100 nM and 1000 nM (sheet 'Samples'), CATDS: 2.4595530906688499E-2; n = 1
# LATS1 = settings: read-out: apparent Kd; compound concentrations: 100 nM and 1000 nM (sheet 'Samples'), CATDS: 4.0745202540463502E-2; n = 1
# MAPK11 = settings: read-out: apparent Kd; compound concentrations: 100 nM and 1000 nM (sheet 'Samples'), CATDS: 3.2120600016528701E-2; n = 1
# MAPK14 = settings: read-out: apparent Kd; compound concentrations: 100 nM and 1000 nM (sheet 'Samples'), CATDS: 2.84299118528781E-2; n = 1
# MELK = settings: read-out: apparent Kd; compound concentrations: 100 nM and 1000 nM (sheet 'Samples'), CATDS: 2.8403307321335999E-2; n = 1
# PKN1 = settings: read-out: apparent Kd; compound concentrations: 100 nM and 1000 nM (sheet 'Samples'), CATDS: 3.7770198987071901E-2; n = 1
# PKN2 = settings: read-out: apparent Kd; compound concentrations: 100 nM and 1000 nM (sheet 'Samples'), CATDS: 2.64555223020508E-2; n = 1
# PRKACA = settings: read-out: apparent Kd; compound concentrations: 100 nM and 1000 nM (sheet 'Samples'), CATDS: 4.8150008864783198E-2; n = 1
# PRKACB = settings: read-out: apparent Kd; compound concentrations: 100 nM and 1000 nM (sheet 'Samples'), CATDS: 3.8489694396370601E-2; n = 1
# PRKCA = settings: read-out: apparent Kd; compound concentrations: 100 nM and 1000 nM (sheet 'Samples'), CATDS: 2.8417130340745399E-2; n = 1
# PRKCD = settings: read-out: apparent Kd; compound concentrations: 100 nM and 1000 nM (sheet 'Samples'), CATDS: 2.7001587668499999E-2; n = 1
# PRKG1 = settings: read-out: apparent Kd; compound concentrations: 100 nM and 1000 nM (sheet 'Samples'), CATDS: 5.7321528324025303E-2; n = 1
# PYGL = settings: read-out: apparent Kd; compound concentrations: 100 nM and 1000 nM (sheet 'Samples'), CATDS: 2.4948391152713498E-2; n = 1
# RIOK2 = settings: read-out: apparent Kd, compound concentrations: 100 nM and 1000 nM (sheet 'Samples'), n = 1
# ROCK1 = settings: read-out: apparent Kd; compound concentrations: 100 nM and 1000 nM (sheet 'Samples'), CATDS: 5.0643849743389702E-2; n = 1
# ROCK2 = settings: read-out: apparent Kd; compound concentrations: 100 nM and 1000 nM (sheet 'Samples'), CATDS: 5.2344501044754001E-2; n = 1
# RPS6KB1 = settings: read-out: apparent Kd; compound concentrations: 100 nM and 1000 nM (sheet 'Samples'), CATDS: 2.7290145261830101E-2; n = 1
# SYK = settings: read-out: apparent Kd; compound concentrations: 100 nM and 1000 nM (sheet 'Samples'), CATDS: 2.51844401612667E-2; n = 1
# T10 = test system: T1, T10; settings: read-out: apparent Kd; compound concentrations: 100 nM and 1000 nM (sheet 'Samples'), CATDS: 2.6247989636004901E-2; n = 1
# T1 construct: gene NAT10
# ACVR1B = settings: read-out: apparent Kd; compound concentrations:100 nM and 1000 nM (sheet 'Samples'); n = 1
# DAPK3 = settings: read-out: apparent Kd; compound concentrations:100 nM and 1000 nM (sheet 'Samples'); n = 1
# PIK3CG = settings: read-out: apparent Kd; compound concentrations:100 nM and 1000 nM (sheet 'Samples'); n = 1
# PKN3 = settings: read-out: apparent Kd; compound concentrations:100 nM and 1000 nM (sheet 'Samples'); n = 1
# PRKD2 = settings: read-out: apparent Kd; compound concentrations:100 nM and 1000 nM (sheet 'Samples'); n = 1
# PRKD3 = settings: read-out: apparent Kd; compound concentrations:100 nM and 1000 nM (sheet 'Samples'); n = 1
# TGFBR2 = settings: read-out: apparent Kd; compound concentrations:100 nM and 1000 nM (sheet 'Samples'); n = 1
# TGFBR1 = settings: read-out: apparent Kd; compound concentrations:100 nM and 1000 nM (sheet 'Samples'); n = 1
# ACVR1 = settings: read-out: apparent Kd; compound concentrations: 100 nM and 1000 nM (sheet 'Samples'), CATDS: 0.125244350144667; n = 1
# ACVR2B = settings: read-out: apparent Kd; compound concentrations: 100 nM and 1000 nM (sheet 'Samples'), CATDS: 0.106004759644949; n = 1
# DDR2 = settings: read-out: apparent Kd; compound concentrations: 100 nM and 1000 nM (sheet 'Samples'), CATDS: 9.6979339213766697E-2; n = 1
# ERBB3 = settings: read-out: apparent Kd; compound concentrations: 100 nM and 1000 nM (sheet 'Samples'), CATDS: 0.104926252845552; n = 1
# MAP2K1 = settings: read-out: apparent Kd; compound concentrations: 100 nM and 1000 nM (sheet 'Samples'), CATDS: 9.3485581268639997E-2; n = 1
# NCL = settings: read-out: apparent Kd; compound concentrations: 100 nM and 1000 nM (sheet 'Samples'), CATDS: 9.6162289206332394E-2; n = 1
# NNT = settings: read-out: apparent Kd; compound concentrations: 100 nM and 1000 nM (sheet 'Samples'), CATDS: 0.104881561069948; n = 1
compound,measurement,setting,value
CN(C)CCNS(=O)(=O)c1ccc(-c2ccnc3[nH]ccc23)cc1 [GSK977620A],potency estimated from few doses,ADCK1,145 nM
same,potency estimated from few doses,AKT1; CATDS: 2.85422229355832E-2,1480 nM
same,potency estimated from few doses,AKT2; CATDS: 2.77493450407107E-2,1600 nM
same,potency estimated from few doses,CDC42BPG,449 nM
same,potency estimated from few doses,CLK1,1300 nM
same,potency estimated from few doses,CLK4,827 nM
same,potency estimated from few doses,CSNK1A1,1490 nM
same,potency estimated from few doses,CSNK2A1;CSNK2A3,1990 nM
same,potency estimated from few doses,HSP90AA1,1980 nM
same,potency estimated from few doses,IARS,2250 nM
same,potency estimated from few doses,ILK,2330 nM
same,potency estimated from few doses,LATS1,658 nM
same,potency estimated from few doses,MAPK11,1100 nM
same,potency estimated from few doses,MAPK14,1500 nM
same,potency estimated from few doses,MELK,1500 nM
same,potency estimated from few doses,PKN1,768 nM
same,potency estimated from few doses,PKN2,1840 nM
same,potency estimated from few doses,PRKACA,479 nM
same,potency estimated from few doses,PRKACB,738 nM
same,potency estimated from few doses,PRKCA,1500 nM
same,potency estimated from few doses,PRKCD,1730 nM
same,potency estimated from few doses,PRKG1,352 nM
same,potency estimated from few doses,PYGL,2220 nM
same,potency estimated from few doses,RIOK2; CATDS: 4.2618907121449799E-2,602 nM
same,potency estimated from few doses,ROCK1,437 nM
same,potency estimated from few doses,ROCK2,412 nM
same,potency estimated from few doses,RPS6KB1,1680 nM
same,potency estimated from few doses,SYK,2150 nM
same,potency estimated from few doses,T10,1890 nM
Cc1csc(-c2nc(Nc3ccncc3)c3ccccc3n2)n1 [GW869640X],potency estimated from few doses,ACVR1B,17.6 nM
same,potency estimated from few doses,DAPK3,1290 nM
same,potency estimated from few doses,PIK3CG,1460 nM
same,potency estimated from few doses,PKN3,939 nM
same,potency estimated from few doses,PRKD2,191 nM
same,potency estimated from few doses,PRKD3,504 nM
same,potency estimated from few doses,TGFBR2,750 nM
O=C(c1ccc(-c2cc(-c3c[nH]nc3-c3ccccn3)ccn2)cc1)N1CCOCC1 [GW812171X],potency estimated from few doses,ACVR1B,119 nM
same,potency estimated from few doses,TGFBR1,67.6 nM
Cc1cccc(-c2nc(C)cc(Nc3ccncc3)n2)n1 [GSK257997A],potency estimated from few doses,ACVR1B,431 nM
same,potency estimated from few doses,PRKD2,408 nM
same,potency estimated from few doses,PRKD3,1590 nM
same,potency estimated from few doses,TGFBR1,75.9 nM
COc1ccc(C)c(Nc2ccnc(Nc3ccc(-c4cnc[nH]4)cc3)n2)c1.Cl [GW784041A],potency estimated from few doses,ACVR1,1190 nM
same,potency estimated from few doses,ACVR2B,1600 nM
same,potency estimated from few doses,AKT1; CATDS: 8.7869055703498899E-2,2370 nM
same,potency estimated from few doses,AKT2; CATDS: 9.9123908030557498E-2,1820 nM
same,potency estimated from few doses,DDR2,1910 nM
same,potency estimated from few doses,ERBB3,1630 nM
same,potency estimated from few doses,MAP2K1,2060 nM
same,potency estimated from few doses,NCL,1940 nM
same,potency estimated from few doses,NNT,1630 nM
same,potency estimated from few doses,RIOK2; CATDS: 9.3979230016613804E-2,2040 nM
